Our source for the Potency and activity change, positive = activation values is PubChem BioAssay (Tox21).

Experiment [1] is described as follows: qHTS assay to identify small molecule agonists of the constitutive androstane receptor (CAR) signaling pathway - cell viability counter screen (AID 1224836). Further: nearly all actives have a fitted effect of over 45% in size. Further: potency means the concentration at half of the fitted maximal effect. The procedure, abridged:
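HepG2 cells stably carrying hCAR and a CYP2B6-2.2kb reporter; 15-concentration compounds plus PK11195 (final 0.75 uM), 23 hr at 37 C/5% CO2. Viability read by CellTiter-Fluor fluorescence.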

The nature of experiment [2]: qHTS assay to identify small molecule antagonists of the constitutive androstane receptor (CAR) signaling pathway - cell viability counter screen (AID 1224837). Further: nearly all actives have a fitted effect of over 45% in size. Further: potency means the concentration at half of the fitted maximal effect. Put shortly: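 Read-out: CellTiter-Fluor fluorescence after 23 hr at 37 C/5% CO2. Cells: HepG2 double-stable for hCAR and CYP2B6-2.2kb. Compounds tested at 15 concentrations in the presence of CITCO, final concentration 50 nM.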
Background: Quantitative high-throughput screening tests each substance at several concentrations.

Experiment [3] in a line: qHTS assay to identify small molecule antagonists of the estrogen related receptor signaling pathway with the pleiotropic PPARgamma coactivator (PGC) from Tox21 10K library - cell viability counter screen (AID 1224840; active means well fitted cell-killing curve with a large enough effect in the repeat runs, not every such curve was filed as active; further: nearly all actives have a fitted effect of over 40% in size; further: potency means the concentration at half of the fitted maximal effect). The procedure, abridged:
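Fluorescence read-out of CellTiter-Fluor viability reagent, added after cells had been exposed to compound in DMSO for 17.5 h at 37 C; 30 min development at 37 C/5% CO2. Cells: PGC/ERR line, 2,000/well.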

Experiment [4] can be described thus: qHTS assay to identify small molecule antagonists of the estrogen related receptor signaling pathway with the pleiotropic PPARgamma coactivator (PGC) from Tox21 10K library (AID 1224841; call rule not given here; further: actives are mostly falling curves and most rising ones were filed inactive; nearly all actives have a fitted effect of over 50% in size; further: potency means the concentration at half of the fitted maximal effect). Put shortly: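 Luminescence read-out (One-Glo luciferase reagent, 30 min at room temperature) from PGC/ERR cells exposed to DMSO-dissolved test compounds for 18 h at 37 C; cells, 2,000 per well, had been preincubated 6 h before compound transfer.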

The nature of experiment [5]: qHTS assay to identify small molecule agonists of the estrogen related receptor signaling pathway with the pleiotropic PPARgamma coactivator (PGC) from Tox21 10K library (AID 1224842). Further: nearly all actives have a fitted effect of over 15% in size. Further: potency means the concentration at half of the fitted maximal effect. Put shortly: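 Luminescence from One-Glo (30 min, room temperature) measured after PGC/ERR cells had 18 h at 37 C with pinned compound (23 nL in DMSO). Cells had been seeded at 2,000 per well and pre-incubated 6 h.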

The target in experiment [6] is Thyrotropin receptor (Homo sapiens) (UniProt P16473). As to the kind of experiment: qHTS assay to identify small molecule agonists of the thyroid stimulating hormone receptor (TSHR) signaling pathway (AID 1224843; calls by dose curve; further: nearly all actives have a fitted effect of over 45% in size; further: potency means the concentration at half of the fitted maximal effect). The procedure, abridged: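 A cell-based cAMP HTRF format was run in TSHR-transfected HEK293 cells, 800 per well. Treatment: 30 min, room temperature. Detection: 1 h with labelled cAMP and anti-cAMP cryptate. Concentration-response over 15 points, three replicates.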
Chain of Thyrotropin receptor (Homo sapiens) (P16473 whole entry, looked up): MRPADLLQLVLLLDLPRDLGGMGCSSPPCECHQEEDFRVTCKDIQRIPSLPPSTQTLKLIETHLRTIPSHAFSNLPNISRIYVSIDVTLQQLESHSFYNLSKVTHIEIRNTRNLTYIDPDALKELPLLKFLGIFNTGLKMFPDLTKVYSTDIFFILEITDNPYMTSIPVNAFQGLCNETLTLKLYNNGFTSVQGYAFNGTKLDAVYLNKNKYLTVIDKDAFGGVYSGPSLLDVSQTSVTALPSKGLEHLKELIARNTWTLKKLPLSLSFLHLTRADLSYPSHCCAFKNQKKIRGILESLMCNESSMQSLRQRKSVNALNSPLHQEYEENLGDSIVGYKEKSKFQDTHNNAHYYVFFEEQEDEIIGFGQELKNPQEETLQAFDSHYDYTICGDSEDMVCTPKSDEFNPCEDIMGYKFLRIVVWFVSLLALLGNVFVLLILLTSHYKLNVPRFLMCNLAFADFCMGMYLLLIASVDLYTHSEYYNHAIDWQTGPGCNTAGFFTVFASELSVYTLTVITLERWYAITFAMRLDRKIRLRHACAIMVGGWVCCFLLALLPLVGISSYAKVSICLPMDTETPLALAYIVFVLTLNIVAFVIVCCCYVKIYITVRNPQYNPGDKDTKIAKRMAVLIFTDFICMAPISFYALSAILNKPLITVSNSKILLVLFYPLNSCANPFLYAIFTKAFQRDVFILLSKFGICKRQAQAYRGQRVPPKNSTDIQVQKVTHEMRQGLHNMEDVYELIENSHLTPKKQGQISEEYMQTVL

The nature of experiment [7]: qHTS assay to identify small molecule agonists of the hypoxia (HIF-1) signaling pathway - cell viability counter screen (AID 1224844; calls by dose curve; further: nearly all actives have a fitted effect of over 50% in size; further: potency means the concentration at half of the fitted maximal effect). Put shortly: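 CellTiter-Glo luminescence read-out, 30 min RT, taken in the same wells as the beta-lactamase HRE reporter assay; HRE-bla ME-180 cells, 0.5% dialyzed FBS, 17 hr compound treatment at 37C, 5% CO2.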
Experiment [8] is described as follows: qHTS assay to identify small molecule agonists of H2AX (AID 1224845; active means well fitted activation curve with a large enough effect in the signal ratio in the repeat runs, not every such curve was filed as active; the % refers to the signal ratio; further: potency means the concentration at half of the fitted maximal effect). The procedure, abridged: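 Phospho-H2AX Ser139 measured by HTRF (ex 320 nm; em 665 and 620 nm) after 24 hr antibody incubation. Compounds, 15 concentrations, 0.76% DMSO, were applied to CHO-K1 cells for 3hr at 37C before lysis.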
A short description of experiment [9]: qHTS assay to identify small molecule agonists of the hypoxia (HIF-1) signaling pathway (AID 1224846; active means well fitted activation curve with a large enough effect in the signal ratio in the repeat runs, not every such curve was filed as active; the % refers to the signal ratio). Put shortly:
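Beta-lactamase FRET read-out (CCF4-AM substrate) from ME-180 cells carrying an HRE-driven bla reporter, after 17 hrs compound exposure at 37C/5% CO2. Cells were seeded at 2,000 per well in 0.5% dialyzed FBS medium and preincubated 5 hrs.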

The nature of experiment [10]: qHTS assay to identify small molecule antagonists of the estrogen related receptor (ERR) signaling pathway from Tox21 library (AID 1224848). Further: nearly all actives have a fitted effect of over 50% in size. Further: potency means the concentration at half of the fitted maximal effect. The procedure, abridged:
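ERR cell line, 2,000 cells/well. 6 h settle, then compound (DMSO) added; 18 h at 37 C; ONE-Glo luminescence after 30 min RT.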

Experiment [11] is described as follows: qHTS assay to identify small molecule agonists of the estrogen related receptor (ERR) signaling pathway from Tox21 library (AID 1224849; calls by dose curve; further: nearly all actives have a fitted effect of over 15% in size). To be noted: ERR reporter cell line, ONE-Glo luciferase, 18 h. Put shortly:
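Luminescence readout (ONE-Glo, 30 min RT) after 18 h compound exposure at 37 C of NTP-supplied ERR reporter cells; cells were plated 6 h before compound addition by pin tool.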

The nature of experiment [12]: qHTS RealTime-Glo MT Cell Viability Assay in HepG2 cells - 24 hour (AID 1224867). Further: nearly all actives have a fitted effect of over 50% in size. Further: potency means the concentration at half of the fitted maximal effect. The procedure, abridged: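 Real-time, nonlytic viability: 600 HepG2 cells/well mixed with NanoLuc enzyme plus prosubstrate; 5 h settle, compound (DMSO) added by pintool; luminescence monitored over 40 h at 37 C.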
Experiment [13] can be described thus: qHTS RealTime-Glo MT Cell Viability Assay in HEK293 cells - 32 hour (AID 1224868). Further: nearly all actives have a fitted effect of over 50% in size. Further: potency means the concentration at half of the fitted maximal effect. Put shortly:
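Cells + reagent dispensed (600 cells/well, HEK293) → 5 h at 37 C/5% CO2 → 23 nL compound in DMSO pinned → 40 h at 37 C → luminescence read at 0, 8, 16, 24, 32, 40 h.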

A short description of experiment [14]: qHTS RealTime-Glo MT Cell Viability Assay in HepG2 cells - 40 hour (AID 1224870). Further: nearly all actives have a fitted effect of over 50% in size. Further: potency means the concentration at half of the fitted maximal effect. Put shortly:
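Real-time viability: cells seeded at 600 per well together with NanoLuc and cell-permeant prosubstrate, compounds added after 5 h incubation. Luminescence tracked at 0, 8, 16, 24, 32 and 40 h of exposure.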

Experiment [15] can be described thus: A CellTox Green Cytotoxicity Assay to monitor cytotoxicity in HEK293 cells - 40 hour (AID 1224871). Further: nearly all actives have a fitted effect of over 45% in size. Further: potency means the concentration at half of the fitted maximal effect. The procedure, abridged: (§1)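 Read-out: fluorescence of a cell-impermeant cyanine dye staining DNA of dead cells, proportional to cytotoxicity. HEK293, 600 cells/well with reagent, compound (23 nL DMSO) added after 5 h; reads at 0, 8, 16, 24, 32, 40 h.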
The nature of experiment [16]: qHTS assay to identify small molecule agonists of H2AX - cell viability counter screen (AID 1224847; calls by dose curve; further: nearly all actives have a fitted effect of over 30% in size; further: potency means the concentration at half of the fitted maximal effect). Put shortly:
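CHO-K1 cells plated overnight at 37C, then exposed 3 h at 37C to compounds at 15 concentrations (0.76% DMSO final). Viability by CellTiter-Glo luminescence after 30 min at room temperature.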

Experiment [17] can be described thus: A CellTox Green Cytotoxicity Assay to monitor cytotoxicity in HEK293 cells - 0 hour (AID 1224869). Further: nearly all actives have a fitted effect of over 50% in size. Further: potency means the concentration at half of the fitted maximal effect. Put shortly: as §1
Experiment [18] concerns the target Nuclear receptor subfamily 1 group I member 3 (Homo sapiens) (UniProt Q14994). Briefly: qHTS assay to identify small molecule antagonists of the constitutive androstane receptor (CAR) signaling pathway (AID 1224838).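 Further: HepG2 cells stably expressing hCAR with CYP2B6 luciferase reporter stimulated by CITCO; nearly all actives have a fitted effect of over 40% in size.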 The procedure, abridged: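 Read-out: ONE-Glo luciferase luminescence after 30 min at room temperature. HepG2-CYP2B6-hCAR double-stable cells, compounds in 15-point titration plus 50 nM CITCO final, 24 h at 37 C/5% CO2.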

Experiment [19] shares this target. As to the kind of experiment: qHTS assay to identify small molecule agonists of the constitutive androstane receptor (CAR) signaling pathway (AID 1224839). Further: nearly all actives have a fitted effect of over 15% in size. Further: potency means the concentration at half of the fitted maximal effect.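 On activation: HepG2 cells stably carrying human CAR and a CYP2B6 luciferase reporter.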 The procedure, abridged:
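HepG2 cells stably co-transfected with hCAR and a CYP2B6-2.2kb luciferase reporter; compounds at 15 concentrations with 0.75 uM PK11195 present. After 24 hr at 37 C, luciferase read by ONE-Glo luminescence.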

SMILES strings stand for the structures. Where “and” joins values, the source holds several entries; their conditions need not be identical. Equal values may be shown once. Results filed as inconclusive are left out. More than one record can exist for a structure, and the calls need not agree. Calls of active or inactive are those of the source. Unless noted, the call rests on the fitted dose curve; in most records, active means well fitted curve in the direction sought with a large enough effect in the repeat runs; inconclusive means weak or mixed curves; inactive means no such curve, though single readings can be large; an effect the other way counts as inactive or inconclusive.
On the % scale 0 is the no-effect control and ±100 the full control effect.

Chain of Nuclear receptor subfamily 1 group I member 3 (Homo sapiens) (Q14994 whole entry, looked up): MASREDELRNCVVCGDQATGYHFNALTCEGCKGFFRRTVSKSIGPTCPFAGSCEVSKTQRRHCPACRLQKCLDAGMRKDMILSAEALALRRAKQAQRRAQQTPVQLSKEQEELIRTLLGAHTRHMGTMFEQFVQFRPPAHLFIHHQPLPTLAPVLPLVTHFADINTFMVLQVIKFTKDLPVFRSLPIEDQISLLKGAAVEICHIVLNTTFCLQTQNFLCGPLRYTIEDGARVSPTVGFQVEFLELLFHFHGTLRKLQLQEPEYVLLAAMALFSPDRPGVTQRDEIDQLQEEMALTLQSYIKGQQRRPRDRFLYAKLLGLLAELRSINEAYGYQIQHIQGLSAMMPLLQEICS

As to `CCCCCc1ccc(Cl)cc1`, the Potency result in experiment [1], in experiment [2], in experiment [3], in [4], in experiment [5] and in experiment [6] was “inactive” each time. In addition, the Potency result in [7], in experiment [8], in experiment [9], in experiment [10], in experiment [12] and in experiment [14] was “inactive” each time. For the same molecule, the Potency result in experiment [15] was “inactive”. In addition, in experiment [11] (at 92.4 µM (top of the series)), the activity change, positive = activation is -14.2% (inactive). In addition, the Potency in [13] was 15.5 µM (active).
Take `COc1cccc2c1C(=O)c1c(O)c3c(c(O)c1C2=O)C[C@@](O)(C(C)=O)C[C@@H]3O[C@H]1C[C@H](N)[C@H](O)[C@H](C)O1`: the Potency in [1] was 19.4 µM (active) and 1.19 µM (active); in experiment [2], 2.75 µM (active) and 211 nM (active); in experiment [3] it was 27.5 µM (active); in experiment [5], 0.154 µM (active); in experiment [7] it was 553 nM (active) and inactive; in experiment [8], 0.0391 µM (active). Besides, the Potency was 24.7 µM (active) in [12]; 69.6 nM (active) and 3.4 nM (active) in experiment [13]; 43.9 µM (active) in [17]; 19.6 µM (active) in experiment [14]. For the same molecule, the Potency result in experiment [4], in experiment [16] and in experiment [10] was “inactive” throughout. Also, the activity change, positive = activation in experiment [11] (at 42.5 µM (top of the series)) was -0.62% (inactive); in experiment [11] (at 92.4 µM (top of the series)) it was -74.3% (inactive).
As to `O=C(/C=C/c1ccc(O)c(O)c1)O[C@@H](C(=O)O)[C@@H](OC(=O)/C=C/c1ccc(O)c(O)c1)C(=O)O`, the Potency entry in experiment [1], in experiment [18], in experiment [19], in [3], in [7] and in experiment [9] was “inactive” throughout. Also, the Potency result in experiment [16], in experiment [12], in experiment [13], in [17], in experiment [14] and in experiment [15] was “inactive” throughout.
Turning to `CC(C)=CCC1=C(O)c2ccccc2C(=O)C1=O`, the Potency result in experiment [18], in experiment [5], in experiment [7], in experiment [9], in [12] and in experiment [14] was “inactive” in each case. For the same molecule, the Potency was 27.1 µM (active) in experiment [19] and 2.42 µM (active) in experiment [4]. Besides, the activity change, positive = activation in [11] (at 92.4 µM (top of the series)) is -51.5% (inactive).
Consider `COc1ccc(NC(=O)CC(C)=O)cc1`, for which the Potency entry in experiment [2], in experiment [18], in [19], in experiment [3], in experiment [6] and in experiment [7] was “inactive” in each case. The Potency result in [8], in experiment [9], in [16], in experiment [12], in experiment [13] and in [17] was “inactive” in each case. Further, in [14], the Potency entry is “inactive”.
As for `CN1CCN(Cc2cc(-c3ccc4[nH]c(=O)oc4c3)co2)[C@@H](c2ccc(F)cc2)C1`, the Potency entry in [19], in [8], in experiment [9] and in [17] was “inactive” in each case. Besides, the values for the Potency in experiment [6] and in experiment [13] were 13.2 µM (active) and 21.1 µM (active), respectively.
For the molecule `O=C1CCc2ccc(OCCCCN3CCN(c4cccc(Cl)c4Cl)CC3)cc2N1`, the Potency entry in experiment [18], in experiment [19], in experiment [5] and in experiment [8] was “inactive” in each case. Further, the Potency is 11.9 µM (active) in experiment [4], 55.2 µM (active) in [16], 11.9 µM (active) in [10] and 10.7 µM (active) in experiment [13]. In [11] (at 42.5 µM (top of the series)), the activity change, positive = activation is -56% (inactive).
As for `Cc1cc(C)c(/C=C2\C(=O)Nc3ccccc32)[nH]1`, the Potency result in [1], in experiment [2], in experiment [3], in experiment [4], in experiment [5] and in experiment [6] was “inactive” throughout. The Potency result in experiment [16], in experiment [10], in experiment [12], in experiment [13] and in experiment [14] was “inactive” throughout. In experiment [11] (at 42.5 µM (top of the series)), the activity change, positive = activation is 5.59% (inactive). Besides, the results for the Potency in [17] and in [15] were 10.7 µM (active) and 9.52 µM (active), respectively.
On to `CCCCCCCCCCCCOC(=O)c1ccc(O)cc1`, for which the Potency result in experiment [1], in experiment [19], in experiment [3], in [7], in experiment [9] and in experiment [12] was “inactive” in each case. Moreover, the Potency result in [17], in experiment [14] and in experiment [15] was “inactive” in each case.
As to `CN1CCC[C@@H]1CCO[C@](C)(c1ccccc1)c1ccc(Cl)cc1`, the Potency entry in [19], in experiment [4], in experiment [5] and in [17] was “inactive” throughout. The Potency in experiment [7] is 21.3 µM (active); in experiment [12], 23.9 µM (active); in experiment [13], 19 µM (active); in experiment [14], 23.9 µM (active); in experiment [15], 26.8 µM (active). The activity change, positive = activation in [11] (at 42.5 µM (top of the series)) is -35.9% (inactive).
For the molecule `COC(=O)Nc1nc2ccc(C(=O)c3ccccc3)cc2[nH]1`, the Potency entry in experiment [1], in experiment [18], in experiment [3], in experiment [6], in experiment [9] and in experiment [16] was “inactive” each time. Besides, the Potency result in experiment [12], in experiment [17], in experiment [14] and in [15] was “inactive” throughout. The Potency in experiment [13] was 0.848 µM (active).
For `CCCCCC/C=C\CCCCCCCC(=O)O`, the Potency result in experiment [1], in experiment [18], in [19], in experiment [3], in experiment [6] and in experiment [8] was “inactive” in each case. The Potency entry in experiment [16], in experiment [12], in [13], in experiment [14] and in [15] was “inactive” in each case.
